Results filed as inconclusive are left out. Active and inactive are the calls of the source. The call rests on the fitted dose curve; in most records, active means well fitted curve in the direction sought with a large enough effect; inconclusive means small, poorly fitted or top-dose-only effect, or another doubt; inactive means no such curve, though single readings can be large; an effect the other way counts as inactive or inconclusive.
Assays:
[1] = target: Cellular tumor antigen p53 (Homo sapiens) (UniProt P04637); assay: Primary qHTS for small molecule compounds that upregulate eGFP-tagged delta133p53alpha (in N-terminal) cells. (AID 2060322); settings: NCI-H358 eGFP-delta133p53alpha fluorescence, 24 h; activation: hits give high values;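 further: cells pre-induced with doxycycline then dosed without doxycycline; 0% = DMSO vehicle and 100% = reference activator; nearly all actives have a fitted effect of over 75% in size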
Cellular tumor antigen p53 (Homo sapiens), sequence (P04637 whole entry, looked up): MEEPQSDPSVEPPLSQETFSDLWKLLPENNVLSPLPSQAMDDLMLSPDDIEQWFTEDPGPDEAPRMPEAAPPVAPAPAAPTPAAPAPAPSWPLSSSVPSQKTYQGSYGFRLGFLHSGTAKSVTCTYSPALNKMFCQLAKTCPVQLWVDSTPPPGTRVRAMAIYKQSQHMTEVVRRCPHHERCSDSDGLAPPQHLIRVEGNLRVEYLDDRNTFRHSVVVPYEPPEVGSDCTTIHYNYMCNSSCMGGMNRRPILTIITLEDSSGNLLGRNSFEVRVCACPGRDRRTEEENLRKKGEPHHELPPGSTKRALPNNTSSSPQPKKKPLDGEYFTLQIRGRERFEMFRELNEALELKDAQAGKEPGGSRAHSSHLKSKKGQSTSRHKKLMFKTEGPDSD
Outline: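 NCI-H358 cells pre-induced 24 h with 10 ng/ml doxycycline for eGFP-delta133p53alpha, plated dox-free and exposed 24 h at 37C to titrated compounds. Fixed, Hoechst-stained; gated GFP peak intensity by laser scanning cytometry, normalized to DMSO (0%) and 57.5 uM 5-azacytidine (100%).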

[2] = target: Aldehyde dehydrogenase, mitochondrial (Homo sapiens) (UniProt P05091); assay: qHTS for Inhibitors of the Aldehyde Dehydrogenase Family (ALDH2) Primary screen (AID 2061308); settings: ALDH2 enzyme inhibition qHTS, 1536-well; series mostly up to 56 µM;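 further: plate controls were vehicle for no effect and reference inhibitor for full effect; nearly all actives have a fitted effect of over 55% in size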
[3] = target: Retinaldehyde dehydrogenase 3 (Homo sapiens) (UniProt P47895); assay: qHTS for Inhibitors of the Aldehyde Dehydrogenase Family (ALDH1A3) Primary screen (AID 2061315); settings: ALDH inhibition qHTS; series mostly up to 56 µM;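 further: plate controls were DMSO vehicle for no effect and reference inhibitor for full effect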

CC(=O)O[C@@H]1C(=O)C(C)=C(CCC(C)CC(=O)O)[C@@]2(C)CCCC(C)(C)C12 (some centres undefined)
inactive: activation [1] 0.893% | Potency [2] | Potency [3]

C[C@H](O)C(O)(C(=O)OCc1ccccc1NC(=O)CCC(N)C(=O)O)[C@H](C)O (some centres undefined)
inactive: activation [1] -24.4% | Potency [2] | Potency [3]

CC1(C)CCC2(C(=O)OC3OC(COC4OC(CO)C(O)C(O)C4O)C(O)C(O)C3O)CCC3(C)C(=CCC4C5(C)CCC(OC6OCC(O)C(O)C6O)C(C)(C)C5CCC43C)C2C1O (centres undefined)
inactive: activation [1] -11.5% | Potency [2] | Potency [3]

C=C(C(=O)O)[C@@H]1CC[C@@]2(C)CC[C@@H](O)C(=C)C2C1 (some centres undefined)
inactive: activation [1] 22.9% | Potency [2] | Potency [3]

CC(C)(O)c1ccc2c(c1)C(O)CC1C(C)(C(=O)O)CCCC21C (centres undefined)
inactive: activation [1] 5.34% | Potency [2] | Potency [3]

CC(C)(C)NS(=O)(=O)c1ccc(-c2ccc3[nH]nc(N)c3c2)cc1
inactive: activation [1] 0% | Potency [2] | Potency [3]

CC1(C)CC[C@]23CO[C@@]4(CCC5[C@@]6(C)CC[C@H](O[C@@H]7OC[C@H](O[C@@H]8O[C@H](CO)[C@@H](O)[C@H](O)[C@H]8O[C@@H]8OC[C@@H](O)[C@H](O)[C@H]8O)[C@H](O)[C@H]7O)[C@@](C)(CO)C6CC[C@@]5(C)[C@]4(C)CC2=O)[C@@H]3C1 (some centres undefined)
inactive: activation [1] 18.3% | Potency [2] | Potency [3]

CCCC(=O)O[C@@H]1[C@@H]2[C@@H](OC(C)=O)[C@]3(C)C(=O)[C@H]4[C@@H](OC(C)=O)C(C)(C)C[C@H]4[C@]3(C)C(=O)[C@@]2(OC(C)=O)C[C@@H]1C
inactive: activation [1] -10.7% | Potency [2] | Potency [3]

O=C(CCCCCCCCC#CI)Oc1ccccc1
inactive: activation [1] -8.33% | Potency [2] | Potency [3]

Cc1[nH]c2ccccc2c1CCNC(=O)c1ccccc1F
inactive: activation [1] -0.477% | Potency [2] | Potency [3]

C=CC(C)(O)CC/C=C(\C)C(=O)OCC1OC(OC2CCC3(C)C(CCC4(C)C3CC=C3C5CC(C)(C)C(O)CC5(C(=O)O)CCC34C)C2(C)C)C(O)C(OC2OC(CO)C(O)C(OC3OC(CO)C(O)C(OC4OC(COC5OC(CO)C(O)C(O)C5O)C(O)C(O)C4O)C3O)C2O)C1O (centres undefined)
inactive: activation [1] 9.92% | activity change, negative = inhibition [2] 1.9% [at 11.2 µM] | activity change, negative = inhibition [3] -5.36% [at 11.2 µM]

CC(C)(O)CC(CO)NC(=O)CC(O)CC(=O)Cc1ccccc1 (centres undefined)
inactive: activation [1] 22.1% | Potency [2] | Potency [3]

CCC(CC)n1ccc2c(C(=O)NCc3c(C)cc(C)[nH]c3=O)cc(C#N)cc21
inactive: activation [1] -3.35% | Potency [2] | Potency [3]

COc1cc(C)c(C(=O)Oc2cc(C)c(C(=O)Oc3cc(C)c(C(=O)NC(C)C(=O)O)c(O)c3)c(O[C@@H]3O[C@H](CO)[C@@H](O)[C@H](O)[C@H]3OC(C)=O)c2)c(OC)c1 (some centres undefined)
inactive: activation [1] -7.63% | Potency [2] | Potency [3]

CC(=O)OC1C(OC(=O)c2ccccc2)C2C(C)(C)CCC(OC(C)=O)C2(C)C23CCC(C)(C2)C(=O)CC13 (centres undefined)
inactive: activation [1] -14.5% | Potency [2] | Potency [3]

COc1c2c(nc3occc13)C(CC=C(C)C)(OC)C(O)CC2 (centres undefined)
inactive: activation [1] 5.34% | Potency [2] | Potency [3]

CC1CCC2(C(=O)O)CCC3(C)C(=CCC4C5(C)C[C@@H](O)[C@@H](O)C(C)(CO)C5CCC43C)C2C1(C)O (some centres undefined)
inactive: activation [1] 11.6% | Potency [2] | Potency [3]

N#C[C@@H]1C[C@H](F)CN1C(=O)CNC1[C@H]2CN(C(=O)c3ccc(F)cc3)C[C@@H]12 (some centres undefined)
inactive: activation [1] -1% | Potency [2] | Potency [3]

CC1CCCC(O)CCC/C=C/c2cc(OS(=O)(=O)O)cc(O)c2C(=O)O1 (centres undefined)
inactive: activation [1] -19.8% | Potency [2] | Potency [3]

CC1=C(C)C(=O)OC(C(C)C2CCC3C4CC=C5CC(OC6OC(COC7OC(CO)C(O)C(O)C7O)C(O)C(O)C6O)CC(O)C5(C)C4CCC23C)C1 (centres undefined)
inactive: activation [1] 9.16% | Potency [2] | Potency [3]

CC(=O)NC(CCC(=O)O)C(=O)NCCc1ccc(O)cc1 (centres undefined)
inactive: activation [1] -14.5% | Potency [2] | Potency [3]

C=C1CC2C3(C)C(O)CC(=O)C(C)(C)C3C(O)C(OC(C)=O)C2(C)C2C(=O)OC(C)(C(=O)OC)C(=O)C12C (centres undefined)
inactive: activation [1] 27.5% | Potency [2] | Potency [3]

O=C(/C=C/c1ccc(O)cc1)OCC1OC(O)C(OC2OC(CO)C(O)C(O)C2O)C(O)C1O (centres undefined)
inactive: activation [1] -13% | Potency [2] | Potency [3]

— PubChem BioAssay (NCATS)
